Assay results published in the supplement of paper PMC11219838.
Values without a mark were called inactive.

Tests used:
Details in all cases: 60 µM; 5 days; temperature: 20 °C
Meloidogyne hapla J2 = test: proportion of mobile M. hapla J2 relative to DMSO control (fraction of DMSO control); higher = more viable, less nematicidal, active = 0.7 or less
In short: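 Compound was pinned to 60 µM final (0.6% v/v DMSO) into 96-well wells, each holding about 25 M. hapla J2 in distilled water. Plates were sealed and shaken for 5 days at 20 °C and 200 rpm, then given 2 µL 1 M NaOH per well. Microscopic mobility scores were normalised to the mean of the plate's own DMSO wells, eight per plate, with two biological replicates averaged.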

Ditylenchus dipsaci = test: proportion of mobile D. dipsaci (mixed stage) relative to DMSO control (fraction of DMSO control); higher = more viable, less nematicidal, active = 0.86 or less; extreme values may be limits of the assay
In short: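 Mobility values are relative to DMSO controls and are averages of two biological replicates. For each well of a 96-well plate, about 20 D. dipsaci worms, grown on pea plants in Gamborg B-5 agar and funnel-extracted into water, were dispensed in distilled water. Plates received pinned compound at 60 µM final with 0.6% v/v DMSO and were sealed and shaken at 200 rpm for 5 days at 20 °C before 2 µL 1 M NaOH was added and mobile worms were scored by microscope.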

[1] = tested on: Caenorhabditis elegans dauer (daf-2(e1370)); test: proportion of mobile C. elegans dauer larvae relative to DMSO control (fraction of DMSO control); higher = more viable, less nematicidal, active = 0.63 or less; extreme values may be limits of the assay
In short: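 Synchronized C. elegans daf-2(e1370) larvae were held at 25 °C for 48 h on MYOB plates with E. coli OP50 to form dauers, and about 20 dauers were added per 96-well well in liquid NGM. Compound was pinned to 60 µM final (0.6% v/v DMSO), and sealed plates were shaken at 200 rpm for 5 days at 20 °C. The proportion of mobile worms was scored under a dissection microscope relative to DMSO controls and averaged over two biological replicates.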

| SMILES | proportion of mobile M. hapla J2 (Meloidogyne hapla J2) | proportion of mobile D. dipsaci (Ditylenchus dipsaci) | proportion of mobile C. elegans dauer larvae [1] |
| --- | --- | --- | --- |
| CC1Cc2ccccc2N1C(=O)CSc1nnc(-c2ccccc2)o1 (configuration not stated) | 1.03 | 1 | – |
| COc1ccc(-c2noc(-c3cccc(Br)c3)n2)cc1 | 0.987 | 1 | – |
| Brc1cccc(-c2nc(-c3cccnc3)no2)c1 | 1.01 | 1 | – |
| CCCOc1ccc(-c2nc(-c3ccncc3)no2)cc1 | 0.85 | 1 | – |
| Cc1cccc(-c2noc(COc3ccc(Br)cc3)n2)c1 | 0.882 | 1 | – |
| O=C(c1ccccc1-c1nc(-c2ccccc2)no1)N1CCCCC1 | – | 1 | 1 |
| COc1ccc(-c2nnc(SCC(=O)OCc3ccccc3)o2)cc1 | – | 1 | 1 |
| Cc1[nH]c2ccc(-c3nnc(SCC(=O)NCc4ccc(F)cc4)o3)cc2c1C | – | 1 | 1 |
| COc1ccccc1-c1nc(-c2cccc(Br)c2)no1 | – | 1 | 1 |
| CC(C)Oc1ccc(-c2nc(-c3ccccn3)no2)cc1 | – | 1 | 0.0263 (active) |
| CCOc1ccccc1-c1nnc(SCC(=O)NC(C)CC)o1 (configuration not stated) | – | 1 | 1 |
| COc1cccc(-c2noc(COc3ccc(C)cc3)n2)c1 | – | 1 | 1 |
| COc1ccc(-c2noc(-c3cc(C)ccc3C)n2)cc1 | – | 1 | 1 |
| O=C(CSc1nnc(-c2ccccc2)o1)NC1CCCCC1 | – | 1 | 1 |
| c1ccc(-c2noc(C3COc4ccccc4O3)n2)cc1 (configuration not stated) | – | 1 | 0.539 (active) |
| COc1ccc(-c2noc(-c3ccc(Cl)cc3)n2)cc1 | – | 1 | 0.778 |
| O=C(CSc1nnc(-c2ccc(Br)cc2)o1)OCc1ccccc1 | – | 1 | 1 |
| COc1ccccc1OCc1nc(-c2ccc(Cl)cc2)no1 | – | 1 | 1 |
| CC(=O)Nc1c(C)ccc(CNC(=O)CSc2nnc(-c3ccc(C(C)(C)C)cc3)o2)c1C | – | 1 | 1 |
| C=C(C)COc1ccc(-c2nc(-c3cccnc3)no2)cc1 | – | 1 | 1 |
| CCOc1ccc(-c2nc(-c3ccccc3)no2)cc1 | – | 1 | 1 |
| Cc1ccc(CSc2nnc(-c3ccco3)o2)cc1 | – | 1 | 0.167 (active) |

| SMILES | proportion of mobile M. hapla J2 (Meloidogyne hapla J2) | proportion of mobile D. dipsaci (Ditylenchus dipsaci) | proportion of mobile C. elegans dauer larvae [1] |
| --- | --- | --- | --- |
| Cc1ccc(OCc2nc(-c3ccc(Cl)cc3)no2)cc1 | – | 1 | 1 |
| Fc1ccc(OCc2nc(-c3ccc(Br)cc3)no2)cc1 | – | 1 | 1 |
| COc1ccc(-c2nnc(SCc3ccc(Cl)cc3Cl)o2)cc1 | – | 1 | 1 |
| COc1ccc(-c2nnc(SCC(=O)c3ccc4ccccc4c3)o2)cc1 | – | 1 | 1 |
| FC(F)(F)c1cccc(-c2noc(-c3cccs3)n2)c1 | – | 1 | 1 |
| Clc1ccc(OCc2nc(-c3ccc(Br)o3)no2)cc1 | – | 1 | 1 |
| O=C(CSc1nnc(-c2ccncc2)o1)Nc1cc(C(F)(F)F)ccc1Cl | – | 1 | 1 |
| COc1ccc(-c2noc(-c3ccc(C)cc3)n2)cc1 | – | 0.932 | 1 |
| CCOc1cc(C#N)ccc1OCc1nc(-c2cccs2)no1 | – | 1 | 1 |
| Clc1cc(Br)ccc1OCc1nc(-c2ccccc2)no1 | – | 1 | 1 |
| COc1nc(-c2ccc(C)cc2)ccc1-c1noc(C)n1 | – | 1 | 1 |
| CCc1ccc(OCc2nc(-c3cccc(OC)c3)no2)cc1 | – | 1 | 1 |
| O=C(CSc1nnc(-c2ccc(Br)cc2)o1)NC1CCCCC1 | – | 1 | 1 |
| Brc1ccccc1-c1nc(-c2ccccc2)no1 | – | 1 | 0.676 |
| O=C(CSc1nnc(-c2cccc(Cl)c2)o1)Nc1nccs1 | – | 1 | 1 |
| COc1ccc(C(=O)CSc2nnc(-c3ccccc3)o2)cc1 | – | 1 | 1 |
| CC(=O)Nc1ccc(-c2nc(-c3ccccc3)no2)cc1 | – | 1 | 1 |
| COc1ccc(-c2nnc(SCC(=O)N3CC(C)CC(C)C3)o2)cc1 (configuration not stated) | – | 1 | 1 |
| FC(F)(F)c1cccc(-c2noc(-c3ccc4c(c3)OCO4)n2)c1 | – | 1 | 1 |
| CC(=O)Nc1cccc(-c2nnc(SCc3ccccc3)o2)c1 | – | 1 | 1 |
| CC(Sc1nnc(-c2ccc(C(C)(C)C)cc2)o1)C(=O)Nc1nccs1 (configuration not stated) | – | 1 | 1 |
| COc1ccc(-c2noc(C3CCCCC3)n2)cc1 | – | 1 | 0.779 |

| SMILES | proportion of mobile M. hapla J2 (Meloidogyne hapla J2) | proportion of mobile D. dipsaci (Ditylenchus dipsaci) | proportion of mobile C. elegans dauer larvae [1] |
| --- | --- | --- | --- |
| COc1ccc(CC(=O)Nc2ccc(-c3noc(-c4ccccc4Br)n3)cc2)cc1 | – | 1 | 1 |
| COc1ccc(-c2nnc(SCC(=O)Nc3ccccc3F)o2)cc1 | – | 1 | 1 |
| COc1ccc(-c2noc(-c3cccc(Cl)c3)n2)cc1 | – | 1 | 1 |
| Cc1cccc(-c2noc(-c3ccc(Cl)cc3)n2)c1 | – | 1 | 1 |
| CCc1ccc(OCc2nc(-c3cccnc3)no2)cc1 | – | 1 | 0.436 (active) |
| CCC(=O)Nc1ccccc1-c1nc(-c2ccccn2)no1 | – | 1 | 1 |
| COc1ccc(CC(=O)Nc2ccc(-c3noc(COc4cccc(C)c4C)n3)cc2)cc1 | – | 1 | 1 |
| O=C(Nc1ccc(-c2noc(-c3ccccn3)n2)cc1)c1cccc(Cl)c1 | – | 1 | 1 |
| Cc1ccc(-c2nnc(SCc3ccccc3F)o2)cc1 | – | 1 | 1 |
| Cc1ccc(C)c(-c2nc(-c3ccncc3)no2)c1 | – | 1 | 0.385 (active) |
| COc1nc(C)ccc1-c1noc(-c2ccc(F)cc2)n1 | – | 1 | 1 |
| COc1cccc(-c2noc(-c3ccc(C)cc3Cl)n2)c1 | – | 1 | 1 |
| COc1ccc(-c2noc(COc3ccc(C4CCCCC4)cc3)n2)cc1 | – | 1 | 1 |
| O=C(CSc1nnc(-c2cccc3ccccc23)o1)c1ccc(F)cc1 | – | 1 | 1 |
| Clc1cc(Br)ccc1OCc1nc(-c2ccncc2)no1 | – | 1 | 0.929 |
| N#Cc1ccccc1CSc1nnc(-c2ccco2)o1 | – | 1 | 0.85 |
| Cc1cccc(NC(=O)CSc2nnc(-c3ccncc3)o2)c1C | – | 1 | 1 |
| COc1ccc(-c2noc(CSc3nc4cc(C)ccc4[nH]3)n2)cc1 | – | 1 | 1 |
| Cc1ccc(-c2nnc(SCc3ccc(Br)cc3)o2)cc1 | – | 1 | 1 |
| Brc1ccc(OCc2nc(-c3ccc4c(c3)OCO4)no2)cc1 | – | 1 | 1 |
| Cc1ccccc1OCc1nc(-c2cccs2)no1 | – | 1 | 1 |
| Cc1cc(Cl)ccc1OCc1nc(-c2ccncc2)no1 | – | 1 | 1 |
